# Results filed as inconclusive are left out. Entries that show only a call come without a potency. Calls of active or inactive are those of the source. Calls follow the shape of the dose curve; as a rule, active = well fitted inhibition curve with a large enough effect; inconclusive = small, poorly fitted or top-dose-only effect; inactive = no such curve, though single readings can be large or run the other way.
# Assay: qHTS to identify inhibitors of the type 1 interferon - major histocompatibility complex class I in skeletal muscle: primary screen against the NCATS Mechanism Interrogation Plate v5.0 (MIPE) Libary (AID 1347411); also: nearly all actives have a fitted effect of over 65% in size
# Details: iHSKM cells + IFN-b, HiBiT-tagged MHC-I luminescence, 24 h; series mostly up to 45.8 µM
# Excerpt: Assay Submitter (PI): Travis B. Kinder Ph.D. & James Inglese Ph.D.
# Assay Development and Screening Technology Laboratory (ADST)
# National Center for Advancing Translational Sciences (NCATS), Rockville, MD
# National Institute of Health (NIH), Bethesda, Maryland
# Idiopathic inflammatory myopathies, collectively referred to as myositis, are a group of rare autoimmune diseases characterized by skeletal muscle inflammation, weakness, and usually accompanied by systemic pathologies of the skin, lungs, or vasculature. Current immunosuppressive therapies and glucocorticoids are often not curative and are accompanied by harsh side effects, especially in children with juvenile myositis. We initiated a drug repurposing and development program to identify more targeted, less toxic therapeutics to treat myositis. Although its cause is not known, muscle from a subset of patients have an abundance of the inflammatory type 1 interferon (IFN) and a down-stream product major histocompatibility complex class I (MHC class I), which are both thought to contribute to damage and weakness. We conducted quantitative high throughput screening on 6,576 compounds (4,679 unique) through a series of cell-based assays to identify those that inhibit the IFN-stimulated expression of MHC class I in muscle precursor cells (myoblasts). The compound identification and evaluation strategy utilized a primary screen with reporter-tagged MHC class I in genome-engineered myoblasts, ATP content counter screen for viability, HLA-ABC immunofluorescence secondary screen, and HLA-B RT-qPCR tertiary screen.
# The primary screen utilized CRISPR/Cas9 genome-engineering of immortalized human myoblasts, C25cl48, where a pro-luminescent reporter HiBit was fused to the C-terminus of endogenous MHC class I allele HLA-B*08:01 (HLA-B HiBit myoblasts). HiBit is an 11 amino acid fragment of NanoLuc luminescent reporter (Promega Corporation), and when complexed to the larger LgBit fragment, the reconstituted enzyme produces light in the presence of furimazine substrate (Schwinn et al., 2018). Briefly, HLA-B HiBit myoblasts were plated into 1536-well plates, treated with 4.0 ng/ml human IFN-beta and 2,480 compounds from the NCATS Mechanism Interrogation Plate v5.0 (MIPE5.0) in an 11-point, 1:3 titration with a high final concentration of 46 uM. After 24 hrs of treatment, cells were assayed by Nano-Glo HiBiT Lytic Detection System (Promega) and luminescence measured by a ViewLux 1430 Ultra HTS (Perkin Elmer).
# Schwinn MK, Machleidt T, Zimmerman K, Eggers CT, Dixon AS, Hurst R, Hall MP, Encell LP, Binkowski BF, Wood K V. 2018. CRISPR-Mediated Tagging of Endogenous Proteins with a Luminescent Peptide. ACS Chem Biol 13:467-474. doi:10.1021/acschembio.7b00549
# PROTOCOL TABLE (as described by Inglese et al., 2007)
# SEQUENCE No. (e.g., 1, 2, 3, etc.); […] (e.g., Cells, Incubation, Reagent, etc.); VALUE; DESCRIPTION
# 1a; Cells; 5 uL; Use a Multidrop Combi (Thermo Scientific) to seed 300 cells/well into 24 Greiner 1536 well white/solid bottom, high base, TC plates in 5 ul/well of iHSKM growth medium (GM) without dexamethasone into columns 1+2. Add metal lids with gas-exchange holes
# 1b; Cells; 5 uL; Use a Multidrop Combi (Thermo Scientific) to seed 300 cells/well into 24 Greiner 1536 well white/solid bottom, high base, TC plates in 5 ul/well of iHSKM GM without dexamethasone + 4 ng/ml IFN-b into columns 3 - 48. Add metal lids with gas-exchange holes
# 2; Incubate; 1 hr; Incubate at 37 C, 5% CO2, 95% RH
# 3; Compounds; 23 nl; Use Pin Tool (Wako) to transfer DMSO control, ruxolitinib IFN-b inhibitor control [High Concentration = 80 uM final, 16-pt, 1:2 in duplicate], and library compounds in DMSO
# 4; Incubate; 24 hrs; Incubate at 37 C, 5% CO2, 95% RH
# 5; Dispense; 2.5 ul; Use BioRAPTR FRD (Beckman Coulter) to add HiBit lytic reagent
# 6; Incubate; 10 min; Incubate in the dark at ambient temperature for lysis
# 7; Detector; 5 sec; Measure luminescence with ViewLux 1430 Ultra HTS (Perkin Elmer). […]
# Potency is read from the fitted curve at half-maximal effect.
row,Structure (SMILES),Potency
1,O=C(c1c(F)ccc(NS(=O)(=O)N2CC[C@@H](F)C2)c1F)c1c[nH]c2ncc(-c3cnc(C4CC4)nc3)cc12,inactive
2,COc1ccc(-n2c(SCCCN3C(=O)c4cccc5cccc(c45)C3=O)nnc2-c2ccncc2)cc1,inactive
3,CC#C[C@@H](CC(=O)O)c1ccc(OCc2cccc(-c3ccc(C(F)(F)F)cc3)c2)cc1,inactive
4,Cc1[nH]c(/C=C2\C(=O)Nc3ccc(S(=O)(=O)N(C)c4cccc(Cl)c4)cc32)c(C)c1C(=O)N1CCN(C)CC1,16.5 µM (active)
5,O=C(Nc1cccnc1)c1cc(-c2ccnc(F)c2)ccc1OCc1ccccc1,inactive
6,O=C1NC(=O)C(c2cnc3ccccn23)=C1c1cn2c3c(cc(F)cc13)CN(C(=O)N1CCCCC1)CC2,18.6 µM (active)
7,COC(C)(C)CCn1nc(Nc2c(C)cccc2C)c2cnc(Nc3ccc(OCCN4CCCC4)c(F)c3)nc21,11.7 µM (active)
8,CS(=O)(=O)c1ccc(Oc2cc(F)cc(C#N)c2)c2c1[C@H](O)C(F)(F)C2,inactive
9,O=C1Nc2nc(-c3c(O)cccc3OCC3CC3)cc([C@@H]3CCCNC3)c2CO1,3.7 µM (active)
10,O=c1[nH]c([C@@H]2CCCN2)nc2c1oc1ccc(Cl)cc12,inactive
11,C=CC(=O)Nc1cccc(Nc2nc(Nc3ccc(NC4CN(CCF)C4)cc3OC)ncc2C(F)(F)F)c1,16.5 µM (active)
12,FC(F)(F)c1ccc(/C=C/c2nc(COc3ccc(CCCCn4ccnn4)cc3)co2)cc1,inactive
13,CCNC(=O)C#Cc1ccc2c(C(=Nc3ccc(CN(C)C)cc3)c3ccccc3)c(O)[nH]c2c1,4.04 µM (active)
14,Cc1cc(-c2cc(OC(=O)c3ccccc3)ccc2Cl)cc2nnc(Nc3ccc(OCCN4CCCC4)cc3)nc12,inactive
15,Cc1c(NC(=O)c2cc3c(s2)CCCC3)cccc1-c1cn(C)c(=O)c(Nc2ccc(C3C(=O)N(C)CCN3C)cc2)n1 (stereo not given),inactive
16,Cc1cnc(-c2ccccc2C(C)C)nc1NCc1ccc(-n2ccnn2)cc1,inactive
17,CCn1c(N)c(C(=O)NC)c(=O)c2ccc(C#CC(C)(O)COC)nc21 (stereo not given),inactive
18,COc1cc(OC)c2c(=O)[nH]c(-c3cc(C)c(OCCO)c(C)c3)nc2c1,inactive
19,COc1cccc(OCCCN)c1-c1cc(Nc2cnc(C#N)cn2)n[nH]1,6.58 µM (active)
20,O=C(O)C1=CO[C@@H](O[C@@H]2O[C@H](CO)[C@@H](O)[C@H](O)[C@H]2O)[C@@H]2C(CO)=CC[C@H]12,inactive

row,Structure (SMILES),Potency
1,CN1CCN(c2ccc(-c3cccc(CN4CCOCC4)c3)cc2NC(=O)c2c[nH]c(=O)cc2C(F)(F)F)CC1,inactive
2,CC(C)NC(=O)COc1cccc(-c2nc(Nc3ccc4[nH]ncc4c3)c3ccccc3n2)c1,inactive
3,Cn1cc(-c2ccc3c(c2)CCN3C(=O)Cc2cccc(C(F)(F)F)c2)c2c(N)ncnc21,inactive
4,C=CC(=O)Nc1ccc2ncnc(Nc3cccc(Br)c3)c2c1,11.7 µM (active)
5,NCCOc1cc(C(=O)Nc2cc(OCCN)c3ccccc3n2)nc(C(=O)Nc2cc(OCCN)c3ccccc3n2)c1,inactive
6,Cn1cc(-c2cnn3c(N)c(Br)c(C4CCCNC4)nc23)cn1 (stereo not given),inactive
7,CS(=O)(=O)Nc1cc2occ(NC=O)c(=O)c2cc1Oc1ccccc1,inactive
8,O=C([C@@H](Cc1cccc(C(F)(F)F)c1)NS(=O)(=O)c1cc(F)c2c(c1)CCNC2)N1CCCC1,inactive
9,COc1cc2c(cc1OCCCN1CCCC1)N=C(N)C21CCC1,inactive
10,Cc1[nH]c(/C=C2\C(=O)Nc3ccc(F)cc32)c(C)c1C(=O)NCCN1CCCC1,10.2 µM (active)
11,Cc1cc2c(F)c(Oc3ncnn4cc(OCC(C)OC(=O)C(C)N)c(C)c34)ccc2[nH]1 (stereo not given),inactive
12,O=C(Nc1ccnc(NC(=O)C2CC2)c1)c1c(Cl)cccc1Cl,inactive
13,C[C@@H](c1ccc2nccn2c1)n1nnc2ncc(-c3cnn(C)c3)nc21,inactive
14,Cc1c(F)ccc(C(=O)Nc2cc([N+](=O)[O-])ccc2N2CCN(C)CC2)c1Cl,inactive
15,COc1ccc(-c2cnc3c(-c4cccc5ncccc45)cnn3c2)cc1,inactive
16,CN1C(=O)c2sccc2N(C)c2nc(Nc3ccc(S(N)(=O)=O)cc3)ncc21,26.2 µM (active)
17,C[C@H](CN(C)C)Oc1nc(Nc2cc3cccc(Cl)c3cn2)cnc1C#N,inactive
18,C1=C/COCc2cc(ccc2OCCN2CCCC2)Nc2nccc(n2)-c2cccc(c2)COC/1,2.34 µM (active)
19,Nc1nccc(-c2c(-c3ccc(F)cc3)ncn2C2CCCCC2)n1,inactive
20,CC(/C=C/C(=O)NO)=C\[C@@H](C)C(=O)c1ccc(N(C)C)cc1,2.08 µM (active)
